The values below come from PubChem BioAssay.

Test [1] deals with Wnt5a (protein binding on small-molecule microarray). Kind of test: Wnt5a binders on small-molecule microarray, primary screen, biophysical, 635/667 nm fluorescence (AID 1142).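 Note: fluorescence read at 667 nm with signal to noise per printed feature.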 The settings on record: 635 nm fluorescence, higher = more signal.
The nature of test [2]: cell viability in Huh7 cells, primary screen, cytotoxicity control for HCV replication inhibitor project, CellTiter-Glo luminescence, basal, 48 h (AID 1143).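 Note: Huh7 hepatoma cells carrying a hepatitis C replication reporter with no stimulus; test concentration not given here.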 To be noted: Huh7 HCV replicon, higher = more signal, called active from +8 up or from −8 down.
Test [3] in a line: P. aeruginosa biofilm formation inhibitors, primary screen, PAO1 strain, BacTiter-Glo luminescence, LB-PBS (AID 1144). The settings on record: 12 h, higher = more signal.
Test [4] is described as follows: CREB reporter modulators without forskolin, primary screen, cell-based, PC12, CRE-LacZ reporter, unstimulated (AID 1145). To be noted: no forskolin, luminescence, 4.5 h, higher = more signal, called active from +8 up or from −8 down.
A short description of test [5]: CREB reporter modulators under forskolin, primary screen, cell-based, PC12, CRE-LacZ reporter, forskolin-stimulated (AID 1146).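 Note: PC12 cells with 6xCRE LacZ reporter stimulated by forskolin 10 µM; beta-galactosidase reporter signal reflecting CREB driven transcription.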 To be noted: luminescence, 4.5 h, higher = more signal, called active from +8 up or from −8 down.
The target in test [6] is Streptavidin (Streptomyces avidinii) (UniProt P22629). Kind of test: streptavidin binders on small-molecule microarray, primary screen, artefact control for SMM compound annotation, biophysical, 635/667 nm fluorescence (AID 1147).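 Note: signal reflects streptavidin binding to arrayed compounds as a control protein.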 The settings on record: streptavidin binding, higher = more signal.
Test [7] is described as follows: small-molecule binders of probe aInhba, primary screen, biochemical, small-molecule microarray, 635/667 nm fluorescence (AID 1148).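 Note: score merges 667nm spot fluorescence with signal-to-noise for antibody binding to printed compounds.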 To be noted: higher = more signal.
The target of test [8] is Torsin-1A (Homo sapiens) (UniProt O14656). Kind of test: torsin A binders from cell lysate, primary screen, small-molecule microarray, wild-type, 635/667 nm (AID 1149). To be noted: COS7 hTOR1A-WT lysate, 635 nm fluorescence, higher = more signal.
For test [9] the target is unchanged. Briefly: small-molecule binders of mutant TOR1A in lysate, primary screen, cell lysate, small-molecule microarray, COS7 lysate, 635/667 nm fluorescence (AID 1150).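 Note: score pools 667 nm emission and signal to noise measuring lysate protein binding.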 The settings on record: COS7 hTOR1A mutant lysate, 635 nm fluorescence, higher = more signal.
The subject of test [10] is Sonic hedgehog protein (Shh). Briefly: small-molecule binders of Shh protein, primary screen, biochemical, small-molecule microarray, 635/667 nm fluorescence (AID 1151).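 Note: Shh protein binding to compounds spotted on small-molecule microarray slides; score combines spot fluorescence intensity with signal-to-noise across triplicate slides.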 The settings on record: small-molecule microarray binding, 635 nm fluorescence; higher = more signal.
A short description of test [11]: E. coli DRC41 culture turbidity changes, primary screen, E. coli filamentation inducer project, strain DRC41, OD650, 48 h (AID 1152).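 Note: E. coli MC1000 strain DRC41 lacking acrAB efflux pump and sulA.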 The settings on record: E. coli DRC41 (acrAB sulA), higher = more signal, called active from +8 up or from −8 down.
A short description of test [12]: small-molecule binders of probe aLefty1, primary screen, biochemical, small-molecule microarray, 635/667 nm fluorescence (AID 1153).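 Note: score merges spot fluorescence with signal-to-noise ratio from the scanned slide images.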 The settings on record: higher = more signal.
Test [13] can be described thus: PSAC antagonists in infected red cells, primary screen, cell-based, P. falciparum Indochina, OD700, 1 h (AID 1154). The settings on record: P. falciparum Indochina infected RBC osmotic lysis, higher = more signal, called active from +8 up or from −8 down.
The nature of test [14]: PSAC antagonists in infected red cells, primary screen, cell-based, P. falciparum Indochina, OD700, 2 h (AID 1155).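 Note: lysis reports solute entry through the parasite surface anion channel PSAC; channel blockers reduce lysis of infected cells.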 The settings on record: P. falciparum Indochina infected erythrocytes, osmotic lysis OD700; higher = more signal, called active from +8 up or from −8 down.
The nature of test [15]: osmotic lysis modulators in infected erythrocytes, primary screen, PSAC antagonist project, cell-based, P. falciparum Indochina, OD700, 3 h (AID 1156). To be noted: higher = more signal, called active from +8 up or from −8 down.
Test [16] in a line: PSAC antagonists in infected red cells, primary screen, cell-based, P. falciparum Indochina, OD700, 18 h (AID 1157). To be noted: P. falciparum Indochina infected erythrocytes, osmotic lysis OD700, 18 h; higher = more signal, called active from +8 up or from −8 down.
Test [17] in a line: modulators of S6 phosphorylation in cells, primary screen, cell-based, A549, cytoblot, luminescence, serum-stimulated (AID 1158).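 Note: serum-stimulated A549 lung adenocarcinoma cells; signal is phosphorylated S6 detected by cytoblot immunostaining with HRP secondary.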 The settings on record: A549 phospho-S6 cytoblot, 5 h, higher = more signal.
The target in test [18] is NADPH oxidase 2 (Homo sapiens) (UniProt P04839). Kind of test: NOX2-dependent H2O2 signal modulators, primary screen, NOX inhibitor project, cell-based, HEK293-NOX2, PMA-stimulated, Amplex Red fluorescence (AID 1159). Note: test concentration not given here. To be noted: 45 min, higher = more signal, called active from +8 up or from −8 down.
Test [19] deals with NADPH oxidase 4 (Homo sapiens) (UniProt Q9NPH5). Kind of test: NOX4-dependent H2O2 signal modulators, primary screen, NOX inhibitor project, cell-based, HEK293-NOX4, tetracycline-induced, Amplex Red fluorescence (AID 1160). To be noted: 45 min, higher = more signal, called active from +8 up or from −8 down.
Test [20] concerns the target NADPH oxidase 5 (Homo sapiens) (UniProt Q96PH1). Kind of test: NOX5-dependent H2O2 signal modulators, primary screen, NOX inhibitor project, cell-based, HEK293-NOX5, Amplex Red fluorescence (AID 1161). The settings on record: HEK293-NOX5, ionomycin, 45 min, higher = more signal.

Calls of active or inactive are those of the source. Unless noted, the rule behind the calls is not given here.

NADPH oxidase 5 (Homo sapiens), sequence (Q96PH1 whole entry, looked up): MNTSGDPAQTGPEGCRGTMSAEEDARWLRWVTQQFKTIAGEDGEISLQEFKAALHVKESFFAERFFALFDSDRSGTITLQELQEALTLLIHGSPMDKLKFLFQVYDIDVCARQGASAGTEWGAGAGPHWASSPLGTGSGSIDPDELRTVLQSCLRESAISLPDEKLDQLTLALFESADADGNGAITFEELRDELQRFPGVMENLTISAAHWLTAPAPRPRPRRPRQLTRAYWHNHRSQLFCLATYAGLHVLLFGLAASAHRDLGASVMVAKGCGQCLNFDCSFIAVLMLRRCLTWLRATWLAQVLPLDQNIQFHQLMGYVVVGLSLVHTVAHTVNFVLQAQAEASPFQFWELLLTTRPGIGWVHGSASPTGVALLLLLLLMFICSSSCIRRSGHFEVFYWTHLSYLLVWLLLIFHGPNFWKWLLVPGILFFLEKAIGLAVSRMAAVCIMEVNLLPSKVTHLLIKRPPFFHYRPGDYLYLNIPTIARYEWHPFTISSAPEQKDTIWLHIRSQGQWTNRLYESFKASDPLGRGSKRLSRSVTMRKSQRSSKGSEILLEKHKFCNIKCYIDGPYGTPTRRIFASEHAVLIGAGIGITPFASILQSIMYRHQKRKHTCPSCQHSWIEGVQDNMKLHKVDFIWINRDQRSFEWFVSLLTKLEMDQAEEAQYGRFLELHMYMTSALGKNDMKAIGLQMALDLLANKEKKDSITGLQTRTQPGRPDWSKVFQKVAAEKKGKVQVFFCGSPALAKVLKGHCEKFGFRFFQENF
NADPH oxidase 2 (Homo sapiens), sequence (P04839 whole entry, looked up): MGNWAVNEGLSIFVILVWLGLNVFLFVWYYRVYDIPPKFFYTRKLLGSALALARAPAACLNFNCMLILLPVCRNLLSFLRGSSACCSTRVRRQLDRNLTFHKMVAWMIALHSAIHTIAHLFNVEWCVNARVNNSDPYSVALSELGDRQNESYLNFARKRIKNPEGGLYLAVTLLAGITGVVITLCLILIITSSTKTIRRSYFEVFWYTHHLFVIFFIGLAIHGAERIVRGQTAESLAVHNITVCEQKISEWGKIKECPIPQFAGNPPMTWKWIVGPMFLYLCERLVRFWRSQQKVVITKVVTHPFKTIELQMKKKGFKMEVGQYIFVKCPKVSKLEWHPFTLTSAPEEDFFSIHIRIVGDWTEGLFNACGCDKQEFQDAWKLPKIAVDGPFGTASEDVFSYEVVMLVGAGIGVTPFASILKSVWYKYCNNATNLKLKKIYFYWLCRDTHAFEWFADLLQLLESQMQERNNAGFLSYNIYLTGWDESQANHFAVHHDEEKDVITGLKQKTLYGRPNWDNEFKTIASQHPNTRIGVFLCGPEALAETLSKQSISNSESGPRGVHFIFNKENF
Torsin-1A (Homo sapiens), sequence (O14656 whole entry, looked up): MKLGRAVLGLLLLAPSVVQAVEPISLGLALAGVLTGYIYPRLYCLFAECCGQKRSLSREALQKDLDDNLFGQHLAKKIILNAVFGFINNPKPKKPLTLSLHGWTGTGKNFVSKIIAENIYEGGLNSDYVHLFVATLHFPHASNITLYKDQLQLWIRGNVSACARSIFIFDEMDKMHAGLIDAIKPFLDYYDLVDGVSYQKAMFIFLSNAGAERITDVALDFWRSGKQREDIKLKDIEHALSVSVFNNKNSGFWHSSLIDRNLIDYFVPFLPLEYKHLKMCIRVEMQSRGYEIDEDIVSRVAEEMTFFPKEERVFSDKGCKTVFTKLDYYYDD
Streptavidin (Streptomyces avidinii), sequence (P22629 whole entry, looked up): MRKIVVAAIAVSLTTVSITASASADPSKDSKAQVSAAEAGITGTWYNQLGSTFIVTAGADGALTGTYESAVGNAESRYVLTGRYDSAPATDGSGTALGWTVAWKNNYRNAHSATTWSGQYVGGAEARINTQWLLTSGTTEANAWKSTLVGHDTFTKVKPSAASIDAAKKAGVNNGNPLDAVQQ
NADPH oxidase 4 (Homo sapiens), sequence (Q9NPH5 whole entry, looked up): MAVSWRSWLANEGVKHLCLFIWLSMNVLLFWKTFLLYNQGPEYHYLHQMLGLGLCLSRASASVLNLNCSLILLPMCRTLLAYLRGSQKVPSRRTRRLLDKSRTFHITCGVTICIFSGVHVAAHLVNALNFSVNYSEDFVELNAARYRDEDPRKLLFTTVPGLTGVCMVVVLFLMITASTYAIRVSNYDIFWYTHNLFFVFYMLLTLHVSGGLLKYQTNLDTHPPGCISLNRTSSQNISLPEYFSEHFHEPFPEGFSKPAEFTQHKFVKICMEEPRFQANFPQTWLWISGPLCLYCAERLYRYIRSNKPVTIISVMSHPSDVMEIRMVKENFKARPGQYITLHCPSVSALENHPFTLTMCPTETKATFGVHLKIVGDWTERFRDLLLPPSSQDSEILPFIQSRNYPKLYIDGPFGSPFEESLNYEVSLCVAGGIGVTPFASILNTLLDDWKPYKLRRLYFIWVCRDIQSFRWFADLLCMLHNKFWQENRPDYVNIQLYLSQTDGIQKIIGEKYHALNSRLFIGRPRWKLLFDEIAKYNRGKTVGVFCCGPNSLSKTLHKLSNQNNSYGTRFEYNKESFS

`COCCOC(=O)N1C(=O)[C@@]2(c3cc(C#CCCO)ccc31)[C@H](c1ccccc1OCCO)N1[C@H](c3ccccc3)[C@H](c3ccccc3)OC(=O)[C@H]1[C@@H]2C(=O)Nc1nc2ccccc2s1`: the composite z-score in test [1] was found to be 0.138; in test [6] it was 0.284; in test [7], 0.107; with Torsin-1A (Homo sapiens) [8] it was 0.691; with Torsin-1A (Homo sapiens) [9], 0.568; in [10], 1.66. This compound also yielded a composite z-score in test [12] of 0.241. For the same compound, the z-score in test [2] is -0.99 (inactive); in test [3] it was 0.564 (inactive); in test [4], -0.467 (inactive); in test [5] it was 0.428 (inactive); in test [11], -0.395 (inactive); in test [13], 13.1 (active). For the same compound, the z-score in test [14] is 3.36 (inactive); in test [15] it was 0.621 (inactive); in [16], 1.66 (inactive); in test [17], -0.202; in [18] it was 1.18 (inactive); in test [19] it was 0.781 (inactive). For the same compound, the z-score in [20] was 1.53.

As for `CC(CO)N1C(=O)[C@@H]2[C@H]3C(=O)OCC=C[C@H]3OC23C=CCN(C(C)(C)C)C(=O)[C@@H]13` (stereo not given in full), the composite z-score in test [1] was -0.329; in test [6], 0.769; in [7], -0.154; with Torsin-1A (Homo sapiens) [8] it was -1.5; in the test with Torsin-1A (Homo sapiens) [9], -0.163; in [10] it was -0.405. Also, the composite z-score in [12] was -0.407. The z-score in test [2] is -0.304 (inactive); in [3], 1.15 (inactive); in [4], -0.354 (inactive); in [5], -0.304 (inactive); in [11] it was -0.771 (inactive); in test [13], 0.16 (inactive). Besides, the z-score is -0.0471 (inactive) in test [14]; -0.0717 (inactive) in test [15]; -0.23 (inactive) in test [16]; -0.105 in test [17]; 0.566 (inactive) in [18]; 0.401 (inactive) in [19]. The compound further gave a z-score in [20] of 1.43.

Take `[N-]=[N+]=NCc1ccccc1[C@@H]1OC(c2ccc(OCCCO)cc2)=N[C@]1(CCS(=O)(=O)c1ccccc1)C(=O)NCC(O)CO` (stereo not given in full): the composite z-score worked out at 0.541 in test [1]; 0.962 in [6]; 0.0073 in test [7]; 1.05 in the test with Torsin-1A (Homo sapiens) [8]; 1.36 in the test with Torsin-1A (Homo sapiens) [9]; 0.0169 in test [10]. In addition, the composite z-score in test [12] was 0.546. Besides, the z-score in test [2] was -0.866 (inactive); in test [3] it was -0.701 (inactive); in [4], 1.71 (inactive); in test [5] it was -1.17 (inactive); in [11], 0.766 (inactive); in test [13], 24.8 (active). The z-score was 8.05 (active) in test [14]; 0.619 (inactive) in [15]; 0.158 (inactive) in test [16]; 2.02 in [17]; 0.861 (inactive) in test [18]; 1.78 (inactive) in [19]. Besides, in [20], the z-score amounted to 2.57.

As for `CCCC[C@@H](O)C1=C(COc2ccccc2)C[C@H]2C(=O)N(C)C(=O)[C@H]2[C@H]1CO`, the composite z-score in test [1] was -0.339; in [6] it was -0.803; in test [7], -0.102; with Torsin-1A (Homo sapiens) [8], -0.631; with Torsin-1A (Homo sapiens) [9], 0.596; in [10] it was 0.406. Also, in test [12], the composite z-score is -0.274. For the same compound, the z-score was -1.22 (inactive) in test [2]; -1.24 (inactive) in [3]; 2.49 (inactive) in test [4]; -0.94 (inactive) in test [5]; 2.41 (inactive) in test [11]; 4.68 (inactive) in [13]. Besides, the z-score in [14] was -0.35 (inactive); in test [15], 0.241 (inactive); in [16] it was -1.53 (inactive); in test [17], 1.56; in test [18], -0.69 (inactive); in [19], 0.449 (inactive). In test [20], this compound showed a z-score of 0.187.
